# Data as given in the supplement of paper PMC8728848.
# Only a selection was taken, and the strongest signals are over-represented in it overall.
# Experiments:
# Experiment in all cases: glycan array binding signal (z-score within array); higher = stronger binding
# Settings in all cases: glycan notation: IUPAC condensed, linker removed
# [1] = molecular target: Neu5Ac(a2-3)Gal(b1-3)GlcNAc(b1-3)Gal(b1-3)GlcNAc
# How it was run: (§1)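 Glycan array data were curated from 3228 arrays in the Consortium for Functional Glycomics database and kept only where the protein sequence was available. Glycan names were converted to IUPAC-condensed notation, and columns mapping to the same glycan were averaged. The binding signal is a within-array Z-score, averaged across arrays of the same protein sequence at different concentrations or buffers and across linkers. Negative Z-scores can be read as non-binding.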
# [2] = molecular target: Neu5Ac(a2-3)Gal(b1-3)GlcNAc(b1-3)GalNAc
# How it was run: as §1
# [3] = molecular target: Neu5Ac(a2-3)Gal(b1-3)GlcNAc(b1-4)Gal(b1-4)Glc
# How it was run: as §1
# Neu5Ac(a2-3)Gal(b1-4)Glc = molecular target: Neu5Ac(a2-3)Gal(b1-4)Glc
# How it was run: as §1
# [4] = molecular target: Neu5Ac(a2-3)Gal(b1-4)GlcNAc(b1-2)Man
# How it was run: as §1
# [5] = molecular target: Neu5Ac(a2-3)Gal(b1-4)GlcNAc(b1-6)GalNAc
# How it was run: as §1
# Neu5Ac(a2-6)Gal(b1-4)Glc = molecular target: Neu5Ac(a2-6)Gal(b1-4)Glc
# How it was run: as §1
# [6] = molecular target: Neu5Ac(a2-6)Gal(b1-4)GlcNAc(b1-2)Man(a1-6)Man(b1-4)GlcNAc(b1-4)GlcNAc
# How it was run: as §1
# [7] = molecular target: Neu5Ac(a2-6)Gal(b1-4)GlcNAc(b1-2)Man(a1-6)[GlcNAc(b1-2)Man(a1-3)]Man(b1-4)GlcNAc(b1-4)GlcNAc
# How it was run: as §1
# [8] = molecular target: Neu5Ac(a2-6)Gal(b1-4)GlcNAc(b1-3)[Neu5Ac(a2-6)Gal(b1-4)GlcNAc(b1-6)]GalNAc
# How it was run: as §1
# [9] = molecular target: Neu5Ac(a2-8)Neu5Ac(a2-8)Neu5Ac(a2-3)[GalNAc(b1-4)]Gal(b1-4)Glc
# How it was run: as §1
# [10] = molecular target: Neu5Gc(a2-3)Gal(b1-4)[Fuc(a1-3)]GlcNAc
# How it was run: as §1
# [11] = molecular target: Neu5Gc(a2-6)Gal(b1-4)GlcNAc
# How it was run: as §1
# [12] = molecular target: Neu5Gc(a2-8)Neu5Gc(a2-3)Gal(b1-4)GlcNAc
# How it was run: as §1
binder,measurement,setting,value
"GroEL (Clostridium difficile), Q18CT5 (protein) MAKEIKFSEETRRALEAGVNKLADTVKVTLGPKGRNVILDKKFGSPLITNDGVTIAKEIELEDRFENMGAQLVKEVATKTNDVAGDGTTTATVLAQAIIREGLKNVTAGANPILLRKGIQKAVTVAVEELKNQSRIVETQEAISQVASISAGDEEVGKLIAEAMEIVGKDGVITVEESQTMNTELDAVEGMQFDRGFVSAYMVTDVDKMEAVLNDPYILITDKKISNIQELLPVLEQIVQQGKKLLIIAEDVEGEALSTLVVNKLRGTFDVVAVKAPGFGDRRKEMLQDIAILTGAQVISEELGYDLKEADLSMLGRASSVKVTKESTTIVDGSGDKKAIEDRVTQIKHQVEQTTSDFDREKLMERLAKLAGGVAVVKVGAATEVELKERKLRIEDALNATRAAVEEGIVAGGGTAFVSVIPAIGTLIESLEGEVKLGAQIVKKALEEPLRQIAINAGLEGAVIVQNVVNSEAETGFDALNEKYVNMIEAGIVDPTKVSRSALQNAASIASTFLTTEAAVADLPEKEDAGMPGMGGGMPGMM",glycan array binding signal (z-score),[1],-0.917
same,glycan array binding signal (z-score),[2],0.139
same,glycan array binding signal (z-score),[3],2.65
same,glycan array binding signal (z-score),Neu5Ac(a2-3)Gal(b1-4)Glc,0.753
same,glycan array binding signal (z-score),[4],0.243
same,glycan array binding signal (z-score),[5],-0.601
same,glycan array binding signal (z-score),Neu5Ac(a2-6)Gal(b1-4)Glc,0.455
same,glycan array binding signal (z-score),[6],-0.426
same,glycan array binding signal (z-score),[7],-0.085
same,glycan array binding signal (z-score),[8],-1.37
same,glycan array binding signal (z-score),[9],-0.254
same,glycan array binding signal (z-score),[10],-0.437
same,glycan array binding signal (z-score),[11],1.41
same,glycan array binding signal (z-score),[12],-0.482
